POLH inh = blocks human DNA polymerase eta activity; Q9Y253; recombinant Pol eta, fluorescent DNA replication assay; Potency, µM (titrated, usually from 114 µM), without a hit: top-dose activity change, negative = inhibition, actives largely listed as inhibitors; 390,000 compounds, 1.2% hits; AID 588591; also: potency is read from the fitted curve at half-maximal effect; % is scaled to controls: 0 for no effect and ±100 for the full control effect
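Pol eta at 10 nM preincubated with compounds 15 min at room temperature; reaction started with fluorescent substrate (50 nM final) and read kinetically at 0 and 10 min.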
POLI inh = blocks human DNA polymerase iota activity. Q9UNA4. Pol iota fluorescent replication assay, 10 min. Potency, µM (series often up to 115 µM), for the others: at the highest dose activity, negative = inhibition, hits mostly inhibitors. 390,000 compounds, 1% hits. AID 588590; also: potency is read from the fitted curve at half-maximal effect
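Fluorescent replication assay read twice, at 0 min and 10 min after adding 50 nM (final) substrate. Enzyme (10 nM) and compounds were first incubated 15 min at room temperature; enzyme-free buffer wells were negative controls.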
WRN helicase inh = inhibitors of human WRN helicase | 360,000 compounds, 0.46% hits | Q14191 | Potency, µM (top dose mostly 114 µM), inactives show top-dose activity change, negative = inhibition, usual class: inhibitors | WRN helicase unwinding, fluorescent forked duplex, kinetic; also: potency is read from the fitted curve at half-maximal effect; % is scaled to controls: 0 for no effect and ±100 for the full control effect; nearly all actives have a fitted effect of over 55% in size
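Kinetic red-fluorescence monitoring (525/598 nm) tracks WRN helicase activity after 100 nM fluorophore-quencher forked duplex and 2 mM ATP are added to 20 nM enzyme pretreated 15 min at room temperature with compound.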
PI5P4K alpha inh = PI5P4K alpha (human) kinase inhibition. P48426. PI5P4Kalpha enzyme, ADP-Glo luminescence, 60 min; active compounds read low. max response, %. 330,000 compounds, 1.2% hits; active = max response of -50% or lower; inconclusive = between -30% and -50%; inactive = -30% or higher; also: value at the top dose of about 77 µM; % is scaled to controls: 0 for no effect and ±100 for the full control effect
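Compounds were pin-transferred onto PI5P4Kalpha and substrate in HEPES pH 7.4 buffer with EGTA, CHAPS and 5% DMSO. ATP (5 microM final) started the reaction, which ran 60 minutes at room temperature before ADP-Glo detection.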
POLK inh = inhibitors of human DNA polymerase kappa; Q9UBT6; purified Pol kappa, fluorescent DNA synthesis assay, 10 min; Potency, µM (titrated, usually from 107 µM), without a hit: top-dose activity, negative = inhibition, usual class: inhibitors; 400,000 compounds, 0.53% hits; also: potency is read from the fitted curve at half-maximal effect; % is scaled to controls: 0 for no effect and ±100 for the full control effect
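Kinetic fluorescence screen: compound preincubated 15 min RT with 10 nM enzyme; 50 nM substrate (final) initiates; reads at 0/10 min.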
POLB inh = inhibitors of human DNA polymerase beta; Potency, µM (series often up to 114 µM), for the others: at the top dose activity change, negative = inhibition, usual class: inhibitors; Pol beta primer extension/strand displacement, fluorescence kinetic; AID 485314; 340,000 compounds, 1.3% hits; P06746; also: potency is read from the fitted curve at half-maximal effect; % is scaled to controls: 0 for no effect and ±100 for the full control effect
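Enzyme-only controls used 10 nM Pol beta; buffer lacking enzyme served as negative control. Compound preincubated 15 min, then 50 nM substrate added; 0 and 10 min reads at room temperature.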
An asterisk follows results filed as active; ! = a repeat was not active; [ ] = remark or other dose. Shown are actives, neighbours in structure and some others; about 2.8% of the full set was active somewhere. Unless noted, calls follow the shape of the dose curve; as a rule, active = well fitted curve in the direction sought with a large enough effect; inconclusive = small, poorly fitted or top-dose-only effect, or another doubt; inactive = no such curve, though single readings can be large; an effect the other way counts as inactive or inconclusive.

For COc1ccc(S(=O)(=O)c2c(N)n(Cc3ccco3)c3nc4ccccc4nc23)cc1 the results were POLH inh 7.9µM*, POLI inh 7.9µM*, WRN helicase inh 35µM*, PI5P4K alpha inh -89*, POLK inh 25µM* and POLB inh inconclusive.
CCc1ccc(Nc2n[n+](-c3ccccc3)c(-c3c(Cl)cccc3Cl)s2)cc1 was read as POLH inh -7%, POLI inh -19%, WRN helicase inh -7%, PI5P4K alpha inh -80*, POLK inh -2% and POLB inh 13%.
For COCCNc1nc(-c2cccc(NS(C)(=O)=O)c2)nc2ccccc12 the results were POLK inh 25µM*.
`COc1cccc2sc(Nc3nc(-c4ccncc4)cs3)nc12` gave POLH inh -12%, POLI inh 28%, WRN helicase inh -16%, PI5P4K alpha inh inconclusive, POLK inh -4% and POLB inh inconclusive.
For CC1(C)CC(=O)C2=C(C1)OC(N)=C(C#N)C2c1ccc[nH]1 (stereo unspecified) the results were POLH inh -15%, POLI inh 28µM*, WRN helicase inh -13%[57.1 µM], PI5P4K alpha inh -16, POLK inh 79µM* and POLB inh 20µM*.
`S=Cc1ccc(/C=C/c2ccnc3ccccc23)cc1` gave POLI inh 47% and POLK inh -20%.
CCCCOC(=O)c1ccc(NC(=O)COC(=O)c2ccc3ncsc3c2)cc1 was read as POLH inh -11%, POLI inh inconclusive, WRN helicase inh -5%, PI5P4K alpha inh -9 and POLK inh -6%.
Screening O=C1CSC(=S)N1/N=C/c1ccc(O)c(O)c1O returned POLH inh 0.71µM*, POLI inh -103%, WRN helicase inh 10µM*, PI5P4K alpha inh -95*, POLK inh 0.71µM* and POLB inh 0.32µM*.
COc1ccc(/C=C2\SC(=Nc3ccccc3)NC2=O)cc1 was read as POLB inh 0%.
O=C(O)/C(=C/c1ccc(Cl)c([N+](=O)[O-])c1)c1ccc(S(=O)(=O)N2CCCCC2)s1 was read as POLH inh 28µM*, POLI inh inconclusive, WRN helicase inh -15%, PI5P4K alpha inh -15 and POLK inh 89µM*.
For O=C(Nc1ccc(Cl)cc1Cl)[C@@H]1CC=C[C@@H]2CCN(Cc3ccccc3)C(=O)[C@@H]21 the results were POLI inh 5% and POLK inh -6%.
S=c1ncc2[nH]c(=S)[nH]c2[nH]1 was read as POLH inh -15%, POLI inh inconclusive, WRN helicase inh inconclusive, PI5P4K alpha inh -84* and POLK inh -9%.
Screening COc1cccc(-n2c(C)nc3c(cnn3-c3ccc(C)cc3)c2=O)c1 returned POLH inh 8%, POLI inh 3%, WRN helicase inh 0%, PI5P4K alpha inh -8, POLK inh -8% and POLB inh -1%.
`Cc1cccc(C(=O)OCC(=O)c2ccc3c(c2)OCO3)c1O` gave POLH inh -8%, POLI inh 13%, WRN helicase inh inconclusive, PI5P4K alpha inh 16, POLK inh -10% and POLB inh 5%.
`N#C/C(=C\c1ccc(O)c(O)c1)C(=O)Nc1ccccc1` gave POLH inh 13µM*!, POLI inh 56µM*, WRN helicase inh inconclusive, PI5P4K alpha inh -22, POLK inh inconclusive and POLB inh -2%[57.1 µM].
For CCOc1ccc(NC(=O)CSc2nc3ccsc3c(=O)n2CCCCC(=O)O)cc1 the results were POLH inh -99%, WRN helicase inh -4%[11.6 µM] and PI5P4K alpha inh -65*.
For O=C(O)c1cc(N/N=C/c2ccc3c(c2)OCCO3)ccc1Cl the results were POLH inh 25µM*, POLI inh inconclusive, WRN helicase inh -18%[57.1 µM], PI5P4K alpha inh inconclusive, POLK inh inconclusive and POLB inh inconclusive.
Screening CC(=O)c1ccc(N2CCN(C(=O)CNC(=O)c3ccc(Br)o3)CC2)cc1 returned POLH inh -13%, WRN helicase inh 15% and PI5P4K alpha inh -2.
O=C(NNC(=O)c1cccc(-n2cccc2)c1)c1ccc(F)cc1 was read as POLH inh 14µM*, POLI inh 50µM*, WRN helicase inh inconclusive, PI5P4K alpha inh -68* and POLK inh inconclusive.
CCn1c(O)c(/C=C2\C=NN=C2c2ccc(C)cc2)sc1=S was read as POLH inh -21%, POLI inh 89µM*, WRN helicase inh -2%[11.6 µM], PI5P4K alpha inh 3, POLK inh -14% and POLB inh 44%.
O=C(c1ccc2c(c1)N(Cc1ccccc1Cl)C(=O)c1ccccc1S2)N1CCCC1 was read as POLH inh -18%, POLI inh -19%, POLK inh -15%[60.1 µM] and POLB inh 15%.
`CSc1ccc(/C=N/NC(=O)COc2ccc(Br)cc2Cl)cc1` gave POLH inh -12%, POLI inh -2%, WRN helicase inh -4%, PI5P4K alpha inh -9, POLK inh -7% and POLB inh 7%[57.1 µM].
For O=C(/C=C/c1ccco1)N(Cc1ccc(Cl)cc1)C1CCS(=O)(=O)C1 (stereo unspecified) the results were POLH inh inconclusive, POLI inh 40µM*, WRN helicase inh 13%, PI5P4K alpha inh -28, POLK inh inconclusive and POLB inh 2%.
For O=C(Nc1ccc(F)cc1)c1ncn(-c2ccccc2)n1 the results were POLH inh -10%, POLI inh 37%, POLK inh 18% and POLB inh -3%.
`CC(C)(C)c1ccc(O)c(O)c1` gave POLH inh -18%, POLI inh 29%, WRN helicase inh 1%, PI5P4K alpha inh -88* and POLK inh -1%.
`O=C(Nc1cccc(C(F)(F)F)c1)Nc1cc(Cl)ccc1C(=O)O` gave POLK inh 12%[60.1 µM].
